assay: viability profiling in RPMI8226 myeloma cells – cell-based, resazurin fluorescence, basal, 24 h, PK04 Diversity Set, profiling panel (AID 1180); conditions: higher = more signal;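 note: RPMI8826 multiple myeloma cell line at 5000 cells per well; test concentration not given here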

Compound	z-score
O=C1OCCC/C=C\[C@H]2OC34C=CCN(Cc5ccccc5)C(=O)[C@H]3N(CCCCCO)C(=O)[C@@H]4C12 (some centres undefined)	1.16
CO[C@H]1O[C@H](CO)[C@@H](OC(=O)Nc2ccc(C(F)(F)F)cc2)[C@H](OC(=O)Nc2ccccc2-c2ccccc2)[C@H]1OC(=O)Nc1ccccc1-c1ccccc1	-4.63
COCCOC(=O)N1C(=O)[C@@]2(c3cc(C#CCCO)ccc31)[C@H](C(=O)N1CCN(c3ncccn3)CC1)[C@H]1C(=O)O[C@H](c3ccccc3)[C@H](c3ccccc3)N1[C@@H]2c1ccc(O)cc1	0.818
[N-]=[N+]=NCc1ccccc1[C@H]1OC(c2ccc(OCCCO)cc2)=N[C@@]1(Cc1ccccc1)C(=O)N1CCOCC1	0.349
C=CCC(OC(C)=O)[C@@H]1[C@@H](N(Cc2ccc(-c3ccccc3)cc2)C(=O)c2ccc(C)cc2)c2cc(OCCCO)ccc2N1C(=O)c1ccc2ccccc2c1 (some centres undefined)	1.36
CCCCC(O)C1C=CC2C(=O)N(C)C(=O)C2N1Nc1ccccc1 (centres undefined)	-1.5
COCCOC(=O)N1C(=O)[C@@]2(c3cc(C#CCC(C(=O)OC)C(=O)OC)ccc31)[C@H](C(=O)N1CCCCCCC1)[C@H]1C(=O)O[C@H](c3ccccc3)[C@H](c3ccccc3)N1[C@@H]2c1ccccc1OCCO	0.0277
COC(=O)[C@@]1(Cc2ccccc2)[C@H]2c3cc(C(=O)N4CCCC4)n(Cc4ccc(C(F)(F)F)nc4)c3C[C@H]2CN1C(=O)c1ccccc1	-0.578
CN1C(=O)[C@]2(CCS(=O)(=O)c3ccccc3)N=C(c3ccc(OCCCO)cc3)O[C@@H]2c2ccccc21	-1.02
